Compound activity as filed in PubChem.
D2 antag = HTS Assay for Allosteric Antagonists of the Human D2 Dopamine Receptor: Primary Screen for Antagonists. D(2) dopamine receptor (Homo sapiens), P14416. HEK293 TREx D2 cells, calcium flux, dopamine EC80. inhibition, % at 10 µM. 340,000 compounds, 2% hits. AID 485344, 2010; in the data active means inhibition above about 30%; inactive means below that, where a call was filed; further: 0% is about no effect
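Compounds are added to dye-loaded, induced HEK293 T-REx cells coupled to calcium release via D2; after a 3 min kinetic read an EC80 dopamine stimulus is given and fluorescence is recorded for 3 more min.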
D2 PAM-1 = Beta-Arrestin HTS for Positive Allosteric Modulators of the Human D2 Dopamine Receptor: Potentiators | D(2) dopamine receptor (Homo sapiens), P14416 | DiscoveRx D2 beta-arrestin cells, luminescence, 90 min; 100% = 57 uM dopamine signal | potentiation, % (test concentration not listed) | 360,000 compounds, 0.23% hits | AID 624464, 2012; in the data active means potentiation above about 50%; inconclusive means mostly about 30% to 49%
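PathHunter beta-arrestin assay in DiscoveRx D2 cells. Compounds were added with an EC20 of dopamine (50 nM final) for 90 min at 37 deg C. Luminescence was read 1 h after detection reagent, with 57 uM dopamine as the EC100 control.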
D2 PAM-2 = HTS Assay for Positive Allosteric Modulators of the Human D2 Dopamine Receptor: Primary Screen for Potentiators. D(2) dopamine receptor (Homo sapiens), P14416. HEK293 T-REx D2, calcium flux, EC20 dopamine potentiation. potentiation, % at 10 µM. 340,000 compounds, 0.34% hits;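 active means potentiation over 3 SD above the plate norm, cut at about 30% in these data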; further: 0% is about no effect
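Using a no-wash calcium dye in inducible, force-coupled HEK293 Trex cells expressing D2, we tracked fluorescence each second for 180 s after compound, then for 180 s after EC20 dopamine to detect augmented signalling.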
D2 ag-1 = Beta-Arrestin HTS for Positive Allosteric Modulators of the Human D2 Dopamine Receptor: Agonists; 360,000 compounds, 0.084% hits; DiscoveRx PathHunter D2 beta-arrestin, luminescence, 90 min; 100% = 57 uM dopamine signal; AID 624465, 2012; activation, % (test concentration not listed); D(2) dopamine receptor (Homo sapiens), P14416; in the data active means activation above about 40%; inconclusive means between about 15% and that limit
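DiscoveRx PathHunter D2 beta-arrestin cells (2,100/well) attached overnight, then compound-stimulated 90 min at 37 C in HBSS/10 mM HEPES/0.1% Tween-20 buffer; beta-galactosidase complementation read by luminescence after 1 h at ambient temperature. Dopamine 57 uM final (EC100) as control.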
D2 ag-2 = HTS Assay for Allosteric Agonists of the Human D2 Dopamine Receptor: Primary Screen for Agonists | HEK293 T-REx D2 cells, calcium flux agonist mode | activation, % at 2 µM | 340,000 compounds, 0.53% hits | AID 485358, 2010;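 active means activation over 3 SD above normal in the single-dose calcium agonist read, cut at about 30% in these data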; further: 0% is about no effect
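Calcium-flux readout, 1 cycle/sec over 180 s following compound pin transfer, in inducible HEK293 Trex D2 cells (force-coupled); dopamine controls included. Positive calcium responses during this window marked compounds as potential agonists.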
D3 ag = qHTS of D3 Dopamine Receptor Agonist: D3 Dopamine Receptor B-arrestin Agonist Confirmatory Assay. AID 720506, 2013. DiscoveRx D3 beta-arrestin cells, luminescence, 90 min. 2,300 compounds, 4% hits. Potency, µM (top dose mostly 76.9 µM), for inactives: top-dose activation, hits mostly activators. shares compounds with D2 ag-2;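 further: potency means the concentration at half of the fitted maximal effect; 100% = dopamine control response; nearly all actives have a fitted effect of over 70% in size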
Target sequence (P35462 whole entry, looked up): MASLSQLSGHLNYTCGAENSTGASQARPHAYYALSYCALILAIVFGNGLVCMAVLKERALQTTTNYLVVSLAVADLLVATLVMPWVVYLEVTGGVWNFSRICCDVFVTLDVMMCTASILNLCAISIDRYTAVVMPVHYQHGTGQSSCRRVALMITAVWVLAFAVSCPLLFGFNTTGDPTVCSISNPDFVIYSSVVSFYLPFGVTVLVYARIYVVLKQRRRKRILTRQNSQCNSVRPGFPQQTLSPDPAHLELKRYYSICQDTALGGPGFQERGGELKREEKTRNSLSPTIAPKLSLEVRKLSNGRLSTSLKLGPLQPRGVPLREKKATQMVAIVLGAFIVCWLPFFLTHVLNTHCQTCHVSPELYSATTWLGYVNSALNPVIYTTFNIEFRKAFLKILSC
D2 ag-3 = qHTS of D3 Dopamine Receptor Agonist: D2 Dopamine Receptor B-arrestin Agonist Counterscreen. Potency, µM (doses to about 76.9 µM), without a hit: at the highest dose activation, hits mostly activators. 2,300 compounds, 5.9% hits. shares compounds with D2 ag-2. AID 720507, 2013. DiscoveRx PathHunter D2 beta-arrestin, luminescence, 90 min; response scale: percent relative to full dopamine signal; further: potency means the concentration at half of the fitted maximal effect; % of control where 0% means no effect; nearly all actives have a fitted effect of over 70% in size
* = called active by the depositor; ? = inconclusive; / = no result given. A selection: hits, their analogues and other compounds. The true share with any hit is near 2.4%. Unless noted, the call rests on the fitted dose curve; in most records, active means well fitted activation curve with a large enough effect; inconclusive means small, poorly fitted or top-dose-only effect; inactive means flat fitted curve, though single readings scatter.

SMILES | D2 antag | D2 PAM-1 | D2 PAM-2 | D2 ag-1 | D2 ag-2 | D3 ag | D2 ag-3
Cc1cccc(CSc2nnc([C@@H]3CCCN3C(=O)OC(C)(C)C)o2)c1 | 36* | -31 | 0 | -3 | -1 | -1% | -5%
COc1ccccc1/C=C/CN1CCN(c2ccccc2)CC1 | 77* | 7 | -26 | 12 | 77* | 4% | ?
COc1ccc(O)c(-c2nc(N)nc(N)n2)c1 | -11 | -5 | 14 | -1 | 0 | -4% | -4%
COCCNC(=O)COc1cc(=O)n(C)c2ccccc12 | -18 | 1 | 2 | 1 | 0 | / | /
CC(=O)Nc1cccc(C(=O)OCc2csc(CC(=O)Nc3ccccc3C)n2)c1 | 3 | 0 | -3 | -1 | 0 | 1% | 2%
COc1ccc2[nH]c(C(=O)NCCc3ccccc3)cc2c1 | 16 | 0 | -8 | -3 | 0 | / | /
COc1ccc(N(C)S(=O)(=O)c2cccc(C(=O)NCC(c3ccco3)N3CCCC3)c2)cc1 (configuration not stated) | 23 | -44 | -20 | -5 | 0 | / | /
COc1cccc(S(=O)(=O)NCc2ccc(C(=O)N3CCN(c4ccccc4)CC3)cc2)c1 | 56* | 5 | -16 | ? | 59* | -5% | ?
Cc1c(C(=O)N2CCN(Cc3ccc4c(c3)OCO4)CC2)sc2ncnc(N3CCN(c4ccccc4F)CC3)c12 | / | 7 | / | ? | / | 23% | ?
O=S(=O)(CCN1CCN(c2ccccn2)CC1)c1ccc(Cl)cc1Cl | 12 | -9 | -6 | 3 | 50* | 19% | 11%
Cc1ccc(NC(=O)NCCN2CCCCC2)cc1Cl | -19 | -10 | -28 | -2 | 1 | / | /
CCN1C(C(=O)Nc2cc(C)on2)=C(O)c2ccccc2S1(=O)=O | 14 | -1 | 4 | -2 | 38* | 3% | 12%
Fc1ccc(NC(=S)N2CCCC(c3ccccc3)=N2)cc1 | -2 | 5 | 3 | -4 | 26 | -6% | 22%
O/C=c1\ccc2cccc3nc(C(F)(F)F)nc1c23 | -20 | 15 | -1 | 4 | 3 | / | /
CCn1c(CN2CCCCC2)nc2cc(NC(=O)COc3ccc(C(C)(C)C)cc3)ccc21 | / | / | -32 | / | -2 | / | /
COc1ccccc1-c1cc2nc(C)c(CCC(=O)NCc3cccc(Cl)c3)c(C)n2n1 | / | / | 6 | / | -1 | / | /
Cc1nnc2c(N3CCN(c4ccccc4F)CC3)nc3ccccc3n12 | / | / | -5 | / | 0 | / | /
CCc1ccc(CN2CCN(C(=O)c3ccco3)CC2)cc1 | 83* | ? | -18 | 78* | 80* | 5.6µM* | 14µM*
COc1ccc(N2CCN(C(=O)c3nc(-c4ccc(Cl)cc4)n4c3CCCCC4)CC2)cc1 | / | / | 2 | / | -1 | / | /
CC(C)N1CCN(Cc2cccc(-c3ccco3)c2)CC1CCO (configuration not stated) | 14 | -16 | -3 | 3 | 0 | -8% | -6%
CCOc1ccc(/C(O)=C2/C(=O)C(=O)N(c3ncccn3)C2c2ccccc2)cc1 (configuration not stated) | -5 | -11 | -18 | -8 | 50* | -9% | -5%
O=C(NCc1cccc(Cl)c1)C1CCCN(c2ncnc3onc(-c4ccc(F)cc4)c23)C1 (configuration not stated) | / | / | 6 | / | -1 | / | /
Cc1ccc(C)c(NC(=O)N2CCc3cc(S(=O)(=O)N4CCC(C)CC4)ccc32)c1 | / | / | -1 | / | 0 | / | /
